This is a sample that favours compounds with a hit; in the whole collection about 21% have one here.
Shiga toxin inh: Shiga toxin inhibition; Vero cells, Shiga toxin protein synthesis inhibition reporter; inhibition, % at 38.7 µM; hit rate 9.2% among 290,000; in the data active = inhibition mostly above about 28%, no sharp cut-off; inactive = mostly below about 43%; note: 0% is about no effect
NS1 function inh: blocks influenza NS1 protein function; Potency, µM (highest dose often 46.1 µM), for the others: top-dose activity, positive = more growth; hit rate 0.4% among 270,000; AID 2326; calls by dose curve; note: potency is the fitted concentration of half-maximal effect; actives are rising curves; nearly all actives have a fitted effect of over 50% in size
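Growth recovery, yeast-based: influenza A NS1 expressed in S. cerevisiae causes slow growth, and suppressors are detected by OD600. The parent strain without NS1 is used as positive control.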
Pf growth 48h: P. falciparum growth inhibition at 48 hours (one generation); P. falciparum luciferase growth in erythrocytes, 48 h; Potency, µM (highest dose often 28.7 µM), for the others: top-dose activity change, negative = inhibition, most hits filed as inhibitors; hit rate 5.9% among 310,000; AID 504832; note: potency is the fitted concentration of half-maximal effect; % is set by controls: 0 for no effect and ±100 for the full control effect
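A one-generation exposure of luciferase-tagged malaria parasites in RPMI 1640/Albumax erythrocyte culture, 37 C and 5% CO2. Inhibition is inferred from decreased luminescence after adding detection reagent.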
CHX counter: counter-screen hit for Shiga toxin inhibitors, cycloheximide. hit rate 12% among 300,000. max response, %. cell reporter, cycloheximide protein synthesis inhibition counterscreen; in the data active = max response mostly above about 13%, no sharp cut-off; inactive = mostly below about 14%; note: read at 38.3 µM for the half of the compounds with a filed dose; 0% is about no effect
Pf growth 96h: inhibits malaria parasite growth, 96 h; P. falciparum luciferase reporter growth, 96 h; Potency, µM (doses to about 28.7 µM), for the others: at the highest dose activity change, negative = inhibition, usual class: inhibitors; hit rate 6.9% among 320,000; AID 504834; note: potency is the fitted concentration of half-maximal effect; % is set by controls: 0 for no effect and ±100 for the full control effect
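Readout is luminescence from an integrated firefly luciferase in P. falciparum. Red cells, 2% hematocrit and 0.05% parasitemia final, were cultured with compound through two parasite generations (96 hours) at 37 C, 5% CO2.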
* hit, by the source's call; i = inactive; u = inconclusive; x = not tested or not shown. Unless noted, calls come from the whole dose curve; as a rule, active = well fitted inhibition curve with a large enough effect; inconclusive = small, poorly fitted or top-dose-only effect, or another doubt; inactive = no such curve, though single readings can be large or run the other way.

SMILES	Shiga toxin inh	NS1 function inh	Pf growth 48h	CHX counter	Pf growth 96h
COc1ccc(NC(=O)COc2ccc(-c3ccccc3)cc2)cc1	x	x	-6%	x	-15%
O=C(CSc1ccccc1)N1CCc2ccccc21	93*	-13%	207%	31*	x
NC(=O)c1cc(S(=O)(=O)NCc2cccs2)cs1	11	-8%	42%	-2	8.3µM*
CCC(C)N1CNc2c(c(=O)[nH]c(=S)n2-c2cccc(C)c2)C1 (centres undefined)	-9	x	-7%	8	i
Clc1cccc(-c2ccc(CNCc3ccccn3)o2)c1	81*	0%	216%	32*	u
N#Cc1cc(C(=O)c2cc(Br)ccc2O)cn(Cc2ccccc2)c1=O	-11	x	u	8	u
O=C(NCCO)c1ccc2c3n(nc2c1)-c1ccc(Cl)cc1CO3	79*	-5%	89%	54*	135%
COCCC(=O)N1CCC(Oc2ccc(C(=O)N(C)CCCC3CCCC3)cc2)CC1	57*	-25%	u	26*	u
COc1cccc(CCc2nnc(CCC(=O)N(C)C3CC(C)(C)NC(C)(C)C3)o2)c1	-2	4%	-2%	-1	7%
Cn1cc(CN2CCC(O)CC2)c(-c2ccc(Oc3ccccc3)cc2)n1	-4	-2%	-4%	-3	9.3µM*
CN(Cc1ccc2nonc2c1)Cc1nc(Cc2cccc(F)c2)no1	2	0%	u	14	13µM*
COc1cccc(-n2ccnc2SCC(=O)Nc2ccccc2)c1	-1	-79%	-5%	8	31%
CC(C)NCC(O)COc1cccc2[nH]ccc12 (centres undefined)	26	u	-3%	-3	0.85µM*
O=C(CSc1nnc(-c2cccs2)o1)N1CCc2ccccc21	-18	-48%	30%	1	-2%
CCN1CCN(Cc2ccc(NC(=O)c3cc(NC(=O)c4cncc(-c5ccc(C#N)cc5)c4)cc(OC)c3)cc2C(F)(F)F)CC1	-11	-8%	0.47µM*	-5	0.1µM*
CC1Oc2ccccc2N(CC(=O)c2ccc(F)cc2)C1=O (centres undefined)	18	x	6%	23	45%
CCOC(=O)[C@H]1[C@H]2COc3cc(OC)ccc3[C@@H]2N2C(=O)CN(Cc3ccco3)C(=O)[C@@]12C	x	x	u	x	-2%
CN(c1ccccc1C(=O)Nc1ccc2c(c1)OCO2)S(C)(=O)=O	16	13%	-18%	1	65%
COCc1cc(C)nc(SCC(=O)Nc2nc(C)cs2)c1C#N	49	-10%	41%	24*	u
CCc1ccc(-c2cc(-c3n[nH]c(=S)n3CC)c3ccccc3n2)cc1	41*	21%	u	32*	2.9µM*
Cn1cccc1C(=O)NNC(=O)COc1ccccc1F	86*	3%	140%	33*	150%
Cc1c(C(=O)Nc2nc3ccccc3[nH]2)oc2c(Cl)cccc12	76*	13%	u	32*	u
CCn1ncc(CNC(=O)CCCSc2nc(-c3ccco3)cc(C(F)(F)F)n2)c1C	-7	17%	12µM*	-5	u
Cc1cc(C)n(-c2ccnc3cc(Cl)ccc23)n1	-2	-2%	21%	18*	6%
O=c1cc(C(F)(F)F)[nH]c2ccccc12	-9	3%	-2%	-2	u
SMILES	Shiga toxin inh	NS1 function inh	Pf growth 48h	CHX counter	Pf growth 96h
Cc1ccc(S(=O)(=O)CCC(=O)Nc2ccc3nc(C)sc3c2)cc1	-4	3%	-5%	4	-6%
Cc1cc(NCCOCCO)n2c(nc3ccccc32)c1C#N	-14	1%	u	4	1.9µM*
Cc1ccc(C2(c3ccc(C)cc3)CC2C(=O)NCc2cccnc2)cc1 (centres undefined)	-12	-4%	-26%	-4	1.9µM*
CN(C)C(CNC(=O)NC1CCCCC1)c1cccnc1 (centres undefined)	3	7%	9%	1	x
Cc1nn(CC(=O)NC(=O)NC2CCCCC2C)c(=O)c(C#N)c1C (centres undefined)	x	x	-1%	x	-19%
CCC(C(=O)NCc1ccco1)n1nc(C)c2c(C)n(-c3ccccc3)nc2c1=O (centres undefined)	-6	17%	-14%	-8	15µM*
Cc1cc(C(=O)N/N=C/c2ccc[nH]2)no1	45	14%	14%	20	69%
OC(CNC1Cc2ccccc2C1)c1ccccc1 (centres undefined)	4	1%	12µM*	9	13µM*
CC(=O)c1csc(-c2cccc(-c3nc4ccc(Cl)cn4c3NC3CCCCC3)c2)c1	x	x	u	x	1%
Cc1cc(C)n2nc(C(=O)OCC(=O)Nc3ccc4c(c3)OCO4)nc2n1	-8	-1%	13%	3	x
CC(O)[C@H]1CNCCN1CC1(c2ccccc2)CC1 (some centres undefined)	x	x	u	x	41%
CC(C)NC(=O)CSc1nnc(-c2ccc3ncccc3c2)n1C	-2	7%	-5%	-2	5%

Source: PubChem BioAssay
